The whole screen tested about 330,000 compounds, of which about 540 (0.16%) were called active. The sample holds actives, similar compounds and a random draw of the others, so the mix is not that of the screen. Unmarked numbers belong to inactive results.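 The calls were made as follows: active = activation factor of the enzyme at least 2-fold when tested at 20 µM; inactive = the rest.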
Each compound was assayed against Intestinal-type alkaline phosphatase (Homo sapiens) (UniProt P09923) (assay: enzymatic activation of intestinal alkaline phosphatase – biochemical, luminescence, uHTS, primary screen (AID 2524)). Conditions: purified human IAP, CDP-Star luminescence, 30 min; at 10 µM; stronger effect = higher value; 1 = vehicle-only enzyme, 0 = enzyme-free background.
Intestinal-type alkaline phosphatase (Homo sapiens), sequence (P09923 whole entry, looked up): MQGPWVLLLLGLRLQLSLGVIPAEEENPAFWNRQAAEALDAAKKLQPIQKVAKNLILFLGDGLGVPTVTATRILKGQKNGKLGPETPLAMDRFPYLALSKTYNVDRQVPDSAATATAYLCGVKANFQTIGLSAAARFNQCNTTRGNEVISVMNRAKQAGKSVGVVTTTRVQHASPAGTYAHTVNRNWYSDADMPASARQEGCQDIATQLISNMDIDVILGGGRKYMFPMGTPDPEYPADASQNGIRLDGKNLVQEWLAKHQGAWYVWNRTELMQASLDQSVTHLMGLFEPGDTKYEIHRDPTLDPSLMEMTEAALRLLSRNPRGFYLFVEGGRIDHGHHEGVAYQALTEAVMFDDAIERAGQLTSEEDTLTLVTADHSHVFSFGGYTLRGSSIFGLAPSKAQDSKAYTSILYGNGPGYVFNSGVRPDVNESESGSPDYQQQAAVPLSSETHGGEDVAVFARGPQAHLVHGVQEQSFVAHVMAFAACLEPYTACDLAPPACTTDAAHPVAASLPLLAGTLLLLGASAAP
`Cc1ccc(NC(=O)c2nc[nH]c2C(=O)N[C@@H](CCCCNC(=O)OC(C)(C)C)C(=O)OC(C)(C)C)cc1` gave an activation factor of 1.3.
With `Cc1ccccc1NC(=O)Cn1cc(C(=O)C2CC2)c2ccccc21` the activation factor was 1.02.
Compound `O=C(c1cc(COc2c(F)cccc2F)on1)N1CCSCC1` has an activation factor of 1.07.
`Cc1ccc(CNC(=O)c2ccccc2CCc2ccccc2)cc1` gave an activation factor of 0.921.
For `CC(=O)N1CCN(C(=O)c2cccc(S(=O)(=O)Nc3ccc(C)cc3)c2)CC1`, the activation factor was 1.16.
With `CCCCc1c(O)nc2n(c1=O)CCS2` the activation factor was 0.971.
Compound `O=C(NCc1ccccn1)Nc1ccc(Cl)cc1` has an activation factor of 1.08.
`CCN(CC(=O)Nc1c(F)cccc1F)C(=O)C1CCC1` showed an activation factor of 1.05.
`O=C(COc1ccc(Cl)cc1)NCCS(=O)(=O)N1CCN(c2ccc(F)cc2)CC1` gave an activation factor of 0.818.
For `CC(C)(C)OC(=O)NCCCCCNC(=O)c1nc[nH]c1C(=O)NCc1ccccc1`, the activation factor was 1.26.
Work on `CCc1ccc(S(=O)(=O)Nc2ccc(C)c(NS(C)(=O)=O)c2)cc1` yielded an activation factor of 0.919.
Work on `COc1ccc(C(=O)NC2CC(C)(C)Cc3c2cnn3-c2ccccc2)c(OC)c1` (stereo not given) yielded an activation factor of 1.07.
In the case of `Cc1ccc(S(=O)(=O)N/N=C(\c2ccccc2)C2CC2)cc1`, the activation factor is reported as 1.3.
`CCCOCC(O)CC(CC)C(=O)NNC(=S)Nc1ccccc1` (stereo not given) was tested, and the activation factor was 2.11 (active).
Work on `N#Cc1ccccc1CN1C(=O)S/C(=C/c2cccn2-c2cccc(C(=O)O)c2)C1=O` yielded an activation factor of 1.06.
Work on `C[C@H](NC(=O)c1nc[nH]c1C(=O)NCC(=O)OC(C)(C)C)c1ccccc1` yielded an activation factor of 1.32.
`CCC(=O)Nc1ccc(C(=O)NNC(=O)c2ccc(Cl)cc2)cc1` showed an activation factor of 1.31.
`O=C(N/N=C/c1ccc(Br)o1)c1cncc(Br)c1` showed an activation factor of 1.05.
`CCCCCCCCc1c(O)nc(-n2[nH]c(C)c(CCO)c2=O)[nH]c1=O` was tested, and the activation factor was 2.2 (active).
Compound `CCCCC(=O)NNC(=S)NC(=O)C(c1ccccc1)c1ccccc1` has an activation factor of 1.36.
`CCCCCc1c(C)nc(N2CCN(Cc3ccc4c(c3)OCO4)CC2)[nH]c1=O` was tested, and the activation factor was 0.962.
With `COc1cccc2cc(C(C)N(CCCN3CCOCC3)C(=O)Nc3ccc(Cl)cc3)oc12` (stereo not given) the activation factor was 1.05.
Work on `CN1CCc2c(sc3c2c(NCc2ccco2)nc2nnnn23)C1` yielded an activation factor of 1.04.
For `COC(=O)[C@]1(CC(C)C)N[C@H](c2ccc(SC3CCCCC3)cc2)[C@@H]2C(=O)N(C)C(=O)[C@@H]21`, the activation factor was 0.874.
`CCCCN(CCCC)CCNC(=O)CN1C(=O)COc2ccc(S(=O)(=O)N3CCOCC3)cc21` showed an activation factor of 0.976.
In the case of `C#CCOCCOCCOCCNc1nc(N2CCN(C(=O)CCCCCCCCCCNC(=O)[C@H]([C@@H](C)CC)n3cc(CCCCN=C(N)N)nn3)CC2)nc(N2CCN(C(=O)CCCCCCCCCCNC(=O)[C@H](CO)n3cc(CCCSC)nn3)CC2)n1`, the activation factor is reported as 2.98 (active).
`COc1ccccc1C(=O)NCC(=O)NCCSc1ccc(Br)cc1` gave an activation factor of 1.02.
`CC1=C(C(=O)NC2CC(C)(C)Cc3c2cnn3-c2ccc(C)cc2)OCCO1` (stereo not given) was tested, and the activation factor was 1.1.
For `FC(F)(F)c1cccc(Cc2noc(CN3CCC(N4CCCCC4)CC3)n2)c1`, the activation factor was 1.17.
Work on `CCCN(CCC)CC(O)COc1ccccc1C(=O)Nc1ccccc1` (stereo not given) yielded an activation factor of 0.915.
With `COc1cccc(NC(=O)CN2CCN(CC(=O)Nc3ccccc3Cl)CC2)c1` the activation factor was 0.935.
In the case of `Cc1ccc(NC(=O)CCN2C(=O)c3ccccc3C2=O)cc1C`, the activation factor is reported as 0.917.
`C#CCOCCOCCOCCNc1nc(N2CCN(C(=O)CCCCCCCCCCNC(=O)[C@H](CCCCN)n3cc(C)nn3)CC2)nc(N2CCN(C(=O)CCCCCCCCCCNC(=O)[C@H](CO)n3cc(CCCSC)nn3)CC2)n1` was tested, and the activation factor was 1.1.
With `O=C(CNCCC1=CCCCC1)Nc1ccccc1N1CCCCCC1` the activation factor was 1.04.
`C#CCOCCOCCOCCNc1nc(N2CCN(C(=O)CCCCCCCCCCNC(=O)Cn3cc(CCCCCN)nn3)CC2)nc(N2CCN(C(=O)CCCCCCCCCCNC(=O)[C@H](CO)n3cc(CCCSC)nn3)CC2)n1` showed an activation factor of 0.934.
With `CN(C)C(=O)c1ccc(NC(=O)c2ccccc2-c2ccccc2)cc1` the activation factor was 1.16.
With `CC(C)(C)OC(=O)NCCCCCNC(=O)c1[nH]cnc1C(=O)Nc1nccs1` the activation factor was 2.41 (active).
For `CN(C)C(=O)c1cccn(Cc2cccc(C(F)(F)F)c2)c1=O`, the activation factor was 1.24.
In the case of `CN1CCC(N(C)S(=O)(=O)c2ccc(NC(=O)c3cccc(C#N)c3)cc2)CC1`, the activation factor is reported as 0.888.
For `O=C(Nc1ccc(Cl)cc1)c1ccsn1`, the activation factor was 4.15 (active).
`O=C(CSCc1ccccc1Cl)NNC(=O)c1ccccc1` was tested, and the activation factor was 1.25.
In the case of `C[C@H](NC(=O)c1[nH]cnc1C(=O)Nc1nccs1)c1ccccc1`, the activation factor is reported as 2.51 (active).
With `COc1ccc(CCC(C)N2CCc3ccccc3C2)cc1` (stereo not given) the activation factor was 0.983.
For `O=C(Nc1cccc(-c2cccc(Cl)c2)c1)C1CCN(C2CCC2)CC1`, the activation factor was 4.26 (active).
For `Cc1ccc(Cl)c(NC(=O)CN(C)CC(=O)Nc2ccc(F)c(F)c2F)c1Cl`, the activation factor was 1.68.
Compound `Cc1cc(C(=O)NNC(=O)c2cccc(S(=O)(=O)N3CCOCC3)c2)c2ccccc2n1` has an activation factor of 0.981.
`CC(C)n1ncc2c(C(=O)Nc3ccc(CC#N)cc3)cc(C3CC3)nc21` showed an activation factor of 0.958.
For `CC(=O)Nc1ccc(NC(=O)COc2ccc(-c3ccccc3)cc2)cc1`, the activation factor was 0.914.
Work on `CN(C)C(=O)c1nc2ccc(Cl)cn2c1CNCc1cccc(OC(F)(F)F)c1` yielded an activation factor of 0.976.
Work on `COc1cc(S(=O)(=O)Nc2ncn[nH]2)ccc1Cl` yielded an activation factor of 0.999.

— PubChem BioAssay AID2524 (Sanford-Burnham Center for Chemical Genomics, 2010)
